Drawing on PubChem BioAssay (NCI), this text covers growth for 40 molecules.

This is part of a sample that, as a whole, favours compounds with a hit. Of some 83,000 tested, about 20% had one in any assay.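 Testing used 96-well plates and a 48-hour single-concentration exposure. Example: -40 means 40% of the starting cells died.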 A number with no mark means an inactive call. Active and inactive are the calls of the source. Rule for the calls: active = growth percent below 10; inactive = the rest.

The subject of this test is HL-60(TB) leukemia. As to the kind of experiment: NCI-60 one-dose screen, 48 h (100 = growth as untreated, 0 = no growth, -100 = all killed). Conditions: 10 µM unless noted.
Take `C[C@@H]1CC[C@@H]2[C@@H]1[C@H](OC(=O)/C=C/c1ccccc1)[C@]1(CCCOCCOCCOCCOC(=O)CCCC[C@@H]3SC[C@@H]4NC(=O)N[C@@H]43)C[C@@H](OC(=O)CO)[C@@]2(C)O1`: the growth is 98.1%.

For `Cn1c(/C(C#N)=C/c2ccc3ccccc3c2)cc2ccccc21`, the growth was -6.93% (active).

As to `N=c1c(S(=O)(=O)c2ccccc2)cc2c(=O)n3ccccc3nc2n1C1CCCC1`, the growth is 104%.

Take `CCOC(=O)c1cnn2c(-c3ccc(Cl)cc3)nc(NCc3ccccc3)nc12`: the growth was 82.7%.

On to `N#Cc1c(N)n(CCNC(=O)c2ccccc2)c2nc3ccccc3nc12`, for which the growth was 34.5%.

On to `Cc1ccc(Nc2nc(-c3cc(O)c(C)c(C)c3O)cs2)cc1`, for which the growth was 9.51% (active).

`COc1ccc(-c2n[nH]nc2-c2cc(OC)c3c(c2)OCO3)cc1`: the growth is -38.2% (active).

Turning to `O=C(N/N=C/c1ccc(O)cc1O)c1cccnc1`, the growth is -17.2% (active).

`CCN(CC)c1ccc(/C=N\NC(=O)/C=C/C=C/c2ccc3c(c2)OCO3)c(O)c1`: the growth was 2.66% (active).

In the case of `C=C(C)[C@@H]1CCC[C@]2(C(=O)OC)CC[C@]3(C)[C@@H](CC[C@@H]4[C@@]5(C)CCCNC(C)(C)[C@@H]5CC[C@]43C)[C@@H]12`, the growth is 96.7%.

Regarding `COc1cc2c3c(c(=O)oc2cc1OS(=O)(=O)c1ccc(C(F)(F)F)cc1)CCCCC3`, the growth was 107%.

Turning to `COc1ccc(-c2cc(-c3cccnc3)nc3sc4c(=O)[nH]c(-c5ccc(Cl)cc5)nc4c23)cc1OC`, the growth was 90.3%.

Consider `CC1Cc2c(Cl)ncnc2N(C)c2ccc(O)cc21` (stereo not given), for which the growth is 91.4%.

As to `COc1ccc2nc3cc(Cl)ccc3c(N3CCN(c4ccnc(N5CCN(C)CC5)n4)CC3)c2c1`, the growth was 29.8%.

For `O=C1C(N2CCOCC2)=C(I)C(=O)c2ncccc21`, the growth was 80.9%.

In the case of `Cc1cc(O)c2c(c1)C1OC(=O)CCCCCN1C1=C2C(=O)c2cccc(OC3CC(O)C(O)C(C)O3)c2C1=O` (stereo not given), the growth is 79.2%.

Turning to `Cc1ccc(-c2cc(-c3nnc(SCC(=O)c4ccccc4)o3)c3ccccc3n2)cc1`, the growth is 103%.

In the case of `COc1nc2c(cc1S(=O)(=O)c1ccccc1)CCc1c-2cnn1-c1ccccc1`, the growth was 58.7%.

On to `O=C(CI)OCC(COC(=O)CI)OC(=O)CI`, for which the growth was 53.3%.

As for `Cc1c(C(=O)NCCC(=O)NO)sc2ncnc(Nc3ccc(F)c(Cl)c3)c12`, the growth is 103%.

`CC(C)n1nc(C#Cc2cccc(O)c2)c2c(N)ncnc21`: the growth is -57.9% (active).

With `COc1ccc(Oc2c(I)cc(CC(NC(C)=O)C(=O)O)cc2I)cc1` (stereo not given), the growth was 86.3%.

Regarding `O=C1NC(=O)C(CSc2ccccc2)(c2ccccc2)N1` (stereo not given), the growth is 99.9%.

On to `CC1=C(C(=O)/C=C/c2c[nH]c3ccccc23)C(c2ccccc2)NC(=S)N1` (stereo not given), for which the growth is 99.5%.

Turning to `C/C(=N\O)c1ccc(NC(=O)CSc2nnc(-c3cc(-c4ccc(S(N)(=O)=O)cc4)nc4ccccc34)n2-c2ccccc2)cc1`, the growth is 24.1%.

Turning to `O=C1/C(=C/c2ccccn2)SC(=S)N1N1CCOCC1`, the growth was 97.2%.

For `Nc1ccc(-c2ccc(-c3ccccc3N)c3[nH]c4ccccc4c23)cc1`, the growth is 5.47% (active).

In the case of `COc1ccc(NC(=O)Nc2ccc(-c3cccnc3)cc2N2CCC(CO)CC2)cc1`, the growth is 88.6%.

Consider `COc1ccc(C(C)C=O)cc1` (stereo not given), for which the growth was 96.9%.

As to `Cc1cc2cc3cc(C)c(N(C)C)cc3nc2cc1N(C)C`, the growth was 47.5%.

Turning to `O=C(CN(C(=O)Cn1c(=O)n2nnnc2c2ccccc21)c1ccccc1C(F)(F)F)Nc1ccc(C(F)(F)F)cc1`, the growth is 101%.

On to `CCN(CC)CCNC(=O)c1c(C)[nH]c(/C=C2\C(=O)Nc3ccc(F)cc32)c1C`, for which the growth was -23% (active).

Consider `C=C1C(=O)O[C@H]2[C@H]1CC/C(COC(=O)NCc1ccc(Cn3c(=O)sn(-c4ccc(I)cc4)c3=O)cc1)=C\CC[C@@]1(C)O[C@@H]21`, for which the growth is -32% (active).

Consider `c1ccc(-c2cc(-c3cc(-c4ccccc4)on3)no2)cc1`, for which the growth was 64%.

In the case of `C#C[C@]1(O)CC[C@H]2[C@@H]3CC=C4c5sc(-c6ccccc6)nc5CC[C@]4(C)[C@H]3CC[C@@]21C`, the growth was 74.2%.

As for `Cn1cc(-c2nc(-c3c[nH]c4ccncc34)cs2)c2cc(Br)ccc21`, the growth was -61.4% (active).

On to `O=C(CCl)Nc1ccc(Cc2ccc(NC(=O)CCl)cc2)cc1`, for which the growth is -18.3% (active).

As to `O=[N+]([O-])c1c(F)cccc1Nc1cccc(F)c1`, the growth is 100%.

As for `O=C(N/N=C(\CS(=O)(=O)c1ccccc1)c1cc2ccccc2oc1=O)c1ccccc1`, the growth is 105%.

For the molecule `c1cn2cc(-c3ccc4cn[nH]c4c3)nc(Nc3ccc(N4CCOCC4)cc3)c2n1`, the growth is 71.1%.
